High-throughput results deposited in PubChem by several laboratories.
Hits are enriched below; roughly 7% of the tested compounds scored in any of these assays.
proKLK7 act: proKLK7 zymogen activators, primary screen, biochemical, fluorescence intensity. 370,000 tested, 0.9% active. purified proKLK7, EDANS-DABCYL substrate fluorescence; 100% is mature enzyme control, 0% vehicle. activation, % at 7 µM. AID 652039, 2013;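 active means activation above the mean of all tested compounds plus 3 SD, computed per campaign excluding outliers beyond control limits, cut at about 13% in these data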
ADAM17 inh: ADAM17 inhibitors, primary screen, biochemical, QFRET | Disintegrin and metalloproteinase domain-containing protein 17 (Homo sapiens), P78536 | recombinant ADAM17, EDANS/DABCYL FRET peptide cleavage | inhibition, % at 6.95 µM | 370,000 tested, 0.83% active | AID 720648, 2013;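 active means inhibition above the mean of compounds lying between control limits plus 3 SD, set per campaign, cut at about 8.5% in these data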;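 further: 0% = DMSO-only wells as the low control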
rCAG RNA binder: binders of r(CAG) RNA repeats, primary screen, biochemical, fluorescence; r(CAG) RNA repeat, TO-PRO-1 dye displacement fluorescence; inhibition, % at 3 µM; 370,000 tested, 1.3% active; AID 651821, 2012;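 active means inhibition above the plate cutoff, the mean of all test compounds on that plate plus 3 SD, cut at about 35% in these data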;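 further: 0% = DMSO alone and 100% = 100 µM mitoxantrone as full dye displacement; higher means more dye released from RNA so lower well fluorescence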
NR3A LBD binder: binders of NR3A ligand-binding domain, primary screen, biophysical, differential scanning fluorimetry, uHTS. 340,000 tested, 2.5% active. Tm shift relative to glycine control, % at 25 µM. AID 1259313, 2017. NR3A LBD differential scanning fluorimetry, Tm shift; 0% = protein alone, 100% = glycine-bound protein;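 active means melting temperature shift of at least 10% of the positive control shift, at one fixed dose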
ADAM10 inh: human ADAM10 inhibitors, primary screen, biochemical, QFRET, HTS. inhibition, % at 7 µM. 370,000 tested, 0.62% active. Disintegrin and metalloproteinase domain-containing protein 10 (Homo sapiens), O14672. recombinant ADAM10, EDANS/DABCYL FRET peptide cleavage, 3 h;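 active means inhibition above a per-campaign cutoff equal to the mean of compounds falling between control-based bounds plus 3 SD, cut at about 20% in these data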;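 further: 0% = DMSO wells while the 100% control is not disclosed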
Target sequence (O14672 214-748 limits assumed): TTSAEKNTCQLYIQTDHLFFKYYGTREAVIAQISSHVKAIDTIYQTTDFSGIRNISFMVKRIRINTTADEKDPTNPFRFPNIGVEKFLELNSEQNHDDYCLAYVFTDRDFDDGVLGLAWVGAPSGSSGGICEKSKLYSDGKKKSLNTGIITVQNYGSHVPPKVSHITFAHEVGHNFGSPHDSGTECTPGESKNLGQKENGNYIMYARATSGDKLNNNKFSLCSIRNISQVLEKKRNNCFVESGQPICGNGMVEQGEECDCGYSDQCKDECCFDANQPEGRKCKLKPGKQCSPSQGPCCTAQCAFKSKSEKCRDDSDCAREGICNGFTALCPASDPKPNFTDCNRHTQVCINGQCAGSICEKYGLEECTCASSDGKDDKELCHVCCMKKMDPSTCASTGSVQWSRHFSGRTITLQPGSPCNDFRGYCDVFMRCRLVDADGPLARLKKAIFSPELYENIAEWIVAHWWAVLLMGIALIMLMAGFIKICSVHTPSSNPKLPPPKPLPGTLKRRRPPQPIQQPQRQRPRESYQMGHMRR
AHR activator: AHR activators, primary screen, cell-based, luminescence, luciferase reporter, human. Aryl hydrocarbon receptor (Homo sapiens), P35869. AHR-responsive luciferase reporter cells. activation, % at 5 µM. 320,000 tested, 2.5% active; in the data active means activation above about 47%;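 further: 0% = vehicle wells and 100% = reference agonist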
proKLK7 act conf: proKLK7 zymogen activators, confirmation, biochemical, fluorescence intensity, triplicate; shares compounds with proKLK7 act; purified proKLK7, EDANS-DABCYL substrate fluorescence; scaled: vehicle 0, mature enzyme 100; activation, % at 7 µM; 3,200 tested, 68% active; AID 686949, 2013;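 active means activation, as change over the incubation, above the mean of all tested compounds plus 3 SD, cut at about 13% in these data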
EDANS interfere: EDANS-DABCYL substrate optical interference, artefact control for kallikrein-7 zymogen activator project, biochemical, fluorescence intensity, high throughput | no enzyme, 4 h; solvent 0%, active enzyme control 100% | shares compounds with proKLK7 act | activation, % at 7 µM | 3,200 tested, 80% active | AID 686952, 2013;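 active means activation above the all-compound mean plus 3 SD, ignoring values outside control-based bounds, cut at about 4.8% in these data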;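 further: value is the 4 h activation minus the activation read at time zero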
EDANS interf: optically interferes with EDANS-DABCYL fluorescence, kallikrein-7 activator counter-screen | shares compounds with proKLK7 act | AID 720493 | EDANS-DABCYL peptide fluorescence interference, no enzyme | EC50, µM | 250 tested, 20% active;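 active means compounds that raise the fluorescence signal in this interference counterscreen, with EC50 at or below 10 µM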;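 further: intact quenched peptide substrate alone read at 355 nm excitation and 520 nm emission; signal is fluorescence gain from T0 to T4 after four hours at room temperature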
Starred values were filed as active, the others as inactive; i = inactive; . = no result given.

SMILES	proKLK7 act	ADAM17 inh	rCAG RNA binder	NR3A LBD binder	ADAM10 inh	AHR activator	proKLK7 act conf	EDANS interfere	others
COc1cccc2cc(C(=O)NCC3CCCO3)c(=O)oc12 (stereo not given)	-5.7	-11.7	0.9	4.5	-10.3	-4.0	.	.
COCCn1c(SCC(=O)NCCc2ccc(OC)c(OC)c2)nc2c([nH]c3ccccc32)c1=O	-0.8	-30.4	0.9	-0.1	-140.9	20.2	.	.
C[C@H]1C2CC(OC(=O)Nc3ccccc3C(F)(F)F)C(C2)[C@H]2CCCCN21 (stereo not given in full)	-0.5	-10.3	6.7	.	-12.8	.	.	.
Cc1ccc(C)c(-n2c3nc(=O)n(C)c(=O)c-3cc3ccccc32)c1	27.6*	-337.5	-2.9	-0.1	i	-1.2	14.5*	22.6*
Cc1c2c(n3c(nc4ccccc43)c1C#N)N(CCCN(C)C)CC2	63.0*	-321.0	3.1	0.3	i	5.3	1.9	7.4*
O=C1NC(=Nc2cccc(O)c2)S/C1=C\c1cccnc1	-0.1	0.9	4.6	8.3	3.9	4.6	.	.
O=C(O)CCCC[n+]1ccccc1	-0.2	1.8	1.3	.	-14.2	.	.	.
COC(=O)Cc1c(C)c2ccc(OC(=O)c3ccco3)cc2oc1=O	439.0*	i	0.5	0.2	i	-3.4	735.6*	740.9*
COc1ccc(C2=NCCc3cc(OC)c(OC)cc32)cc1	30.2*	-14.1	-0.1	-5.2	-36.9	1.9	11.2	12.9*
N#Cc1c(N2CCCCC2)nc(N)c2c(N)nc3c(c12)CC(CCl)O3 (stereo not given)	14.5*	-181.4	21.7	0.3	i	2.0	-149.1	-159.2
COCCn1c(N)c(C(=O)NCC2CCCO2)c2nc3ccccc3nc21 (stereo not given)	12.9*	i	-2.1	0.8	i	13.6	-143.1	-182.5
CC1SC2(NC1=O)C1CC3CC(C1)CC2C3 (stereo not given)	0.0	-0.5	2.0	-2.0	-2.7	1.6	.	.
CCCOc1ccccc1N1C(=O)CC(N(O)c2ccccc2)C1=O (stereo not given)	47.1*	1.3	6.7	-0.1	-5.9	3.2	29.1*	31.2*
CCOC(=O)c1cnn2c(C(F)(F)F)cc(-c3ccccc3)nc12	18.6*	-30.3	-4.0	2.1	-94.5	-0.8	-68.8	-73.3
CCCCCNc1nc(NCCCO)c(C#N)c2c1CN(C)CC2	19.8*	-190.0	-15.5	0.2	i	58.3*	16.8*	22.7*
CCCc1cc(=O)oc2c(CN3CCOCC3)c(O)ccc12	75.5*	i	1.8	0.2	i	1.3	71.6*	63.1*
COc1cc2c(cc1OC)CN(C(=O)NS(=O)(=O)c1ccc(C)cc1)CC2	19.8*	-17.4	0.6	-2.2	-60.8	2.0	4.0	1.5
CCCC(=O)OC[C@H]1CN(C2CCCC2)S(=O)(=O)c2c(Oc3ccc(F)cc3OC)cccc2O1	0.6	3.1	6.7	.	11.6	.	.	.
Cc1nc2c(C)cccc2c2c1CCN2c1ccccc1F	157.4*	i	2.8	-1.9	i	4.3	61.3*	68.6*
CCOC(=O)C1=C(CSc2nc(C)cc(C)c2C#N)OC(N)=C(C#N)C1c1ccccc1 (stereo not given)	26.2*	-28.4	1.4	-6.0	-75.1	13.6	32.6*	30.3*
CCOC(=O)c1sc(NC(=O)c2ccccc2)cc1C	16.4*	-112.0	11.9	4.3	-332.4	-6.0	-1.4	-1.1
